Compounds with a hit are over-represented: about 3.3% of the library has one in this group of screens.
FGF22 binding – binders of human FGF22 protein, primary screen, FGF22 synaptogenesis inhibitor project, biophysical, thermal shift, single point; recombinant FGF22 thermal shift, SYPRO orange fluorescence; percent of sucrose octasulfate shift, DMSO zero; activity (Tm shift, normalised), % at 9.99 µM; 1.5% of 340,000 active; AID 651658, 2012;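 active = mean Tm shift, scaled 0 neutral to 100 positive control, at about 1.3% or above, every replicate too, limit read from the data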
Target sequence (Q9HCT0 whole entry, looked up): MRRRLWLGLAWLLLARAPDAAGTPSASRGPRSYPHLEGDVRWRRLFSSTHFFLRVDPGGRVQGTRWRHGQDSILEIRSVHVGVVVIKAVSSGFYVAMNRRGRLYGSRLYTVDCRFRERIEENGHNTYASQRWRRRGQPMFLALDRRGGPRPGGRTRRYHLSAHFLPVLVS
ERAP1 inh – human ERAP1 aminopeptidase inhibitors, primary screen, biochemical, single point, plate reader | Endoplasmic reticulum aminopeptidase 1 (Homo sapiens), Q9NZ08 | recombinant ERAP1, Leu-AMC fluorescence, 60 min | inhibition, % at 10.7 µM | 0.15% of 340,000 active | AID 652197, 2013;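 active = mean replicate inhibition of at least 30%, or all replicates individually reaching that 30% level; inactive = mean below 30% and not every replicate reaching it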;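 note: 0% = neutral control wells and 100% = L-leucinethiol positive control wells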
Casp6 inh – human caspase-6 inhibitors, primary screen, biochemical, VEID-R110 fluorescence, single point, set 2 | inhibition, % at 12.5 µM | purified caspase-6, Z-VEID-R110 cleavage fluorescence | 0.53% of 350,000 active | P55212;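 active = mean inhibition across replicates at least about 35%, with every replicate also reaching that limit, limit read from the data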;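 note: 0% = median of neutral control wells and 100% = no fluorescence left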
Target sequence (P55212 24-179 limits assumed): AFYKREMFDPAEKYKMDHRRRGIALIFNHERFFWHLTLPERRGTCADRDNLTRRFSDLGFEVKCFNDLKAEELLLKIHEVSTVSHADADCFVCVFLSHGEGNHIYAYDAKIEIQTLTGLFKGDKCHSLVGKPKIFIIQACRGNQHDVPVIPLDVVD
Target sequence (P55212 194-293 limits assumed): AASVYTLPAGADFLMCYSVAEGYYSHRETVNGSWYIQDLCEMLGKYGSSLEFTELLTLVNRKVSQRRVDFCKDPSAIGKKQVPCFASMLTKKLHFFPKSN
INS-1E GSIS act – GLuc luminescence reporter in INS-1E cells, primary screen for activators of glucose-dependent secretion of insulin. AID 743287, 2014. 0.61% of 370,000 active. activation, % at 16.6 µM. INS-1E GLuc reporter insulin secretion, 2-3 h;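 active = lowest replicate activation of at least 40%, so every replicate reaches that level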;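 note: 0% = median of neutral control wells and 100% = median of IBMX positive control wells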
SIRT5 block – SIRT5 desuccinylase inhibitors, primary screen, biochemical, fluorescence imaging, single point, set 5; inhibition, % at 15 µM; NAD-dependent protein deacylase sirtuin-5, mitochondrial (Homo sapiens), Q9NXA8; 1.1% of 330,000 active; Purified SirT5, succinyl-peptide AMC, trypsin-coupled fluorescence; in the data active = inhibition above about 15%
* marks the source's active call; other numbers are inactive results.

How did Cc1noc(C)c1NC(=O)Nc1ccc2c(c1)CC(=O)N([C@H](C)CO)C[C@@H](C)[C@H](CN(C)Cc1ccc3c(c1)OCO3)O2 do in these assays?
FGF22 binding: 0; ERAP1 inh: -2; Casp6 inh: 0; INS-1E GSIS act: 14; SIRT5 block: -2

Results for C[C@@H]1CN([C@H](C)CO)S(=O)(=O)c2ccc(-c3ccc(F)cc3)cc2O[C@H]1CN(C)Cc1cccc(F)c1 ?
INS-1E GSIS act: 58*

How did CCOc1ccc2nc(NCCNC(=O)Nc3ccccc3)c(C#N)cc2c1 do in these assays?
INS-1E GSIS act: 200*

How did C[C@H]1CN([C@@H](C)CO)C(=O)Cc2cc(NS(=O)(=O)c3ccc(Cl)cc3)ccc2O[C@H]1CN(C)Cc1ccc(Oc2ccccc2)cc1 do in these assays?
FGF22 binding: 0; ERAP1 inh: -3; Casp6 inh: 0; INS-1E GSIS act: -2; SIRT5 block: 11

What do the screens show for `CCOC(=O)c1c[nH]n2c(=O)cc(C)nc12`?
FGF22 binding: 0; Casp6 inh: -3; INS-1E GSIS act: 15

Results for CC(=O)NNC(=O)CN1C(=O)/C(=C/c2ccccc2)SC1=S ?
FGF22 binding: 0; ERAP1 inh: -2; Casp6 inh: 1; INS-1E GSIS act: -3; SIRT5 block: 0

Results for CCn1nnnc1NCc1ccc(OCc2ccc(F)cc2Cl)c(OC)c1 ?
FGF22 binding: 43*; ERAP1 inh: 4; Casp6 inh: 0; INS-1E GSIS act: -34; SIRT5 block: 2

How did C[C@H]1CN([C@@H](C)CO)C(=O)CCCn2nncc2CO[C@@H]1CN(C)C(=O)CCC(F)(F)F do in these assays?
FGF22 binding: 0; ERAP1 inh: 0; Casp6 inh: 1; INS-1E GSIS act: -6; SIRT5 block: 4

Results for COc1ccc(S(=O)(=O)N(C)C[C@H]2Oc3cc(C#CC4CCCC4)ccc3S(=O)(=O)N([C@H](C)CO)C[C@@H]2C)cc1 ?
FGF22 binding: 0; ERAP1 inh: 1; Casp6 inh: -4; INS-1E GSIS act: -8; SIRT5 block: 15*

Results for CO[C@@H]1CN(C)C(=O)c2cc(NC(C)=O)ccc2OC[C@@H](C)N(C(=O)Cc2ccccn2)C[C@H]1C ?
FGF22 binding: 0; ERAP1 inh: 4; Casp6 inh: 1; INS-1E GSIS act: 5; SIRT5 block: 0

Results for C[C@H]1CN([C@@H](C)CO)C(=O)c2cccc(NC(=O)c3ccc(-c4nccs4)cc3)c2O[C@H]1CN(C)C(=O)Nc1ccc2c(c1)OCO2 ?
FGF22 binding: -1; ERAP1 inh: -2; Casp6 inh: -1; INS-1E GSIS act: -2; SIRT5 block: 4

What do the screens show for `Cc1[nH]c2ccccc2c1N=Nc1ccccc1F`?
FGF22 binding: 44*; ERAP1 inh: 3; Casp6 inh: 7; INS-1E GSIS act: -31; SIRT5 block: -3

Results for Cc1ccc(CN2CC(=O)N3[C@@H](CO)[C@H](c4ccc(-c5cccnc5)cc4)[C@@H]3C2)cc1 ?
ERAP1 inh: 0; Casp6 inh: 1; INS-1E GSIS act: 3; SIRT5 block: -2

Results for COc1ccc(CNCC(O)COc2ccc(C(C)(C)c3ccccc3)cc2)cc1 (centres undefined) ?
FGF22 binding: 0; ERAP1 inh: 1; Casp6 inh: 5; INS-1E GSIS act: 73*; SIRT5 block: 4

Results for COc1cccc2c(=O)n(CC(=O)N3CCCc4ccccc43)ccc12 ?
FGF22 binding: 0; ERAP1 inh: 3; Casp6 inh: 1; INS-1E GSIS act: -9; SIRT5 block: 23*

Results for CCNC(=O)Nc1ccc2c(c1)C(=O)N(C)[C@@H]1CC[C@H](CC(=O)NC3CCCCC3)O[C@@H]1CO2 ?
FGF22 binding: 0; ERAP1 inh: -3; Casp6 inh: 1; INS-1E GSIS act: 15; SIRT5 block: 0

How did O=C(C[C@H]1C=C[C@@H](NC(=O)NC2CCCCC2)[C@H](CO)O1)NCc1ccc(F)cc1 do in these assays?
FGF22 binding: 0; ERAP1 inh: -1; Casp6 inh: 0; INS-1E GSIS act: 8; SIRT5 block: 5

Results for CC(C)CC#Cc1ccc([C@H]2[C@H](CO)N3C(=O)CN(C(=O)CN4CCOCC4)C[C@@H]23)cc1 ?
INS-1E GSIS act: 2; SIRT5 block: -4

What do the screens show for `Cc1nc2sc(C(=O)OCC(=O)N3c4ccccc4CC3C)c(C)c2c(=O)[nH]1` (centres undefined)?
FGF22 binding: 43*; ERAP1 inh: -3; Casp6 inh: -4; INS-1E GSIS act: -3; SIRT5 block: -3

Results for Cc1ccc(S(=O)(=O)N(C)C[C@H]2OCCCC[C@@H](C)Oc3ccc(NS(=O)(=O)c4ccc(Cl)cc4)cc3C(=O)N([C@@H](C)CO)C[C@H]2C)cc1 ?
FGF22 binding: 0; ERAP1 inh: -1; Casp6 inh: 3; INS-1E GSIS act: -31; SIRT5 block: 22*

What do the screens show for `COCCNC(=O)C[C@H]1CC[C@H]2[C@@H](COC[C@@H](O)CN2S(=O)(=O)c2ccccc2F)O1`?
FGF22 binding: 0; INS-1E GSIS act: -2

What do the screens show for `O=C(C1CCOCC1)N1C[C@H]2[C@@H](c3ccccc31)[C@@H](CO)N2Cc1ccc(Cl)cc1`?
FGF22 binding: 0; ERAP1 inh: -1; Casp6 inh: 2; INS-1E GSIS act: -2; SIRT5 block: 2

What do the screens show for `C[C@@H]1CN([C@H](C)CO)C(=O)Cc2cc(NS(=O)(=O)c3ccc(F)cc3)ccc2O[C@@H]1CN(C)S(=O)(=O)c1ccccc1`?
FGF22 binding: 0; ERAP1 inh: -1; Casp6 inh: 0; INS-1E GSIS act: -8; SIRT5 block: 3

How did C[C@@H]1CN([C@@H](C)CO)C(=O)Cc2cc(NC(=O)Nc3ccc(F)cc3)ccc2O[C@@H]1CN(C)Cc1ccc2c(c1)OCO2 do in these assays?
FGF22 binding: 0; ERAP1 inh: 0; Casp6 inh: -1; INS-1E GSIS act: -22; SIRT5 block: -5

Results for COc1ccc(NC(=O)NN2CCN(C)CC2)cc1 ?
FGF22 binding: 0; ERAP1 inh: -4; Casp6 inh: -2; INS-1E GSIS act: 17; SIRT5 block: -1

Assay outcomes as filed in PubChem BioAssay.
